Publication PMC4336329 (PLoS ONE, 2015)
The whole screen tested about 310,000 compounds, of which about 14,000 (4.5%) showed an effect of 50% or more. Effects have a minus sign here. Only a selection was taken, and strong results are over-represented in it overall.

The compounds below were run against human ether-à-go-go-related gene (hERG) potassium channel (human, UniProt Q12809) (assay: primary screen, population patch clamp on CHO cells stably expressing hERG; higher = less effect of the substance).
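Further: peak tail current of the secondary pulse compared with the same well before compound.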

Chain of human ether-à-go-go-related gene (hERG) potassium channel (Q12809 whole entry, looked up): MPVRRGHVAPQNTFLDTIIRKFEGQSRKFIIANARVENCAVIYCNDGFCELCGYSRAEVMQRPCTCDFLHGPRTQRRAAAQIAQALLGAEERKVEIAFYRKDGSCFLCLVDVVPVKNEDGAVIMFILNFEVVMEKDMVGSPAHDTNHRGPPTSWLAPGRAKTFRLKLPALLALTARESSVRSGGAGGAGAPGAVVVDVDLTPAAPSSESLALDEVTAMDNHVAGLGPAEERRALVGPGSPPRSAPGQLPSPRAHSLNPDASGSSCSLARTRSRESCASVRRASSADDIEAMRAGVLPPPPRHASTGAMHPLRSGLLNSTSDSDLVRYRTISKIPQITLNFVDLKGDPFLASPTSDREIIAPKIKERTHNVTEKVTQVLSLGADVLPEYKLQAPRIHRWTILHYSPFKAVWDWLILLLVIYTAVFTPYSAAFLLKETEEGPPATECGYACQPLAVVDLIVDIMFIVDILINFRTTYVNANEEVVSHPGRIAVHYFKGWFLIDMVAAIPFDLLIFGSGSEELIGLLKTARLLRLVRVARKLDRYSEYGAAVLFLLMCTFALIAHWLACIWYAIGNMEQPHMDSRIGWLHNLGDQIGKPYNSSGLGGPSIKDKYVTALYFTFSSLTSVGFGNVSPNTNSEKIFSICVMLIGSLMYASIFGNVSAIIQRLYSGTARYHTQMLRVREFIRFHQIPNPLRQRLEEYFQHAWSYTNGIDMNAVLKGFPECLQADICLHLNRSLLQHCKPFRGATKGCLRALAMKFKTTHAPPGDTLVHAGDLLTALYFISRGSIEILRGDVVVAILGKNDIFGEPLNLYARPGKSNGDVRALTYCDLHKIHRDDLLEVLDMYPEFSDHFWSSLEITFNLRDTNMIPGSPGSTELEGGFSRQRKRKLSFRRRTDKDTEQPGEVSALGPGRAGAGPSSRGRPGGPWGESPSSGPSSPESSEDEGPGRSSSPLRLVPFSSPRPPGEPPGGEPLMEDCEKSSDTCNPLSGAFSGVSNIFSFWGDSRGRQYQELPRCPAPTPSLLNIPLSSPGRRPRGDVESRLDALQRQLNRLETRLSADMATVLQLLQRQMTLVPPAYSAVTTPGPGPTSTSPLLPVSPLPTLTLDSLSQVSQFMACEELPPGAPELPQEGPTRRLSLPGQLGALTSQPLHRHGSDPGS

| SMILES | hERG current change (%, negative = inhibition) at 10uM |
| --- | --- |
| CCS(=O)(=O)N1CCC(C(=O)Oc2ccccc2OC)CC1 | 18.5% |
| CCSc1ncnc2c1sc1nc3c(cc12)COC(C)(C)C3 | -2.04% |
| COc1ccc(C)cc1Nc1c2c(nc3ccccc13)CCC2 | -56.7% |
| CCC(C(=O)Nc1ccc2c(c1)OCCO2)c1ccccc1 (stereo not drawn) | 13.4% |
| CN(c1ccccc1)S(=O)(=O)c1ccc(Cl)c(C(=O)NC2=NCCS2)c1 | 9.14% |
| COc1ccc(N2C(=NC(=O)c3ccccc3)SC3CS(=O)(=O)CC32)cc1 (stereo not drawn) | 5.27% |
| O=C(CNC(=O)c1ccco1)Nc1cccc(Cl)c1 | -10.8% |
| COc1ccc(C2=NOC(Cn3nc(C(=O)NCc4ccc5c(c4)OCO5)cc3-c3ccccc3)C2)cc1 (stereo not drawn) | -17.4% |
| CCOC(=O)c1nc(C)nc(Sc2n[nH]c(-c3cc(C(F)(F)F)cc(C(F)(F)F)c3)n2)c1C | -19.5% |
| O=C(O)C(=O)O.c1ccc(Cc2ccc(OCCCNC3CCCC3)cc2)cc1 | -58.9% |
| COc1ccc(N(CC(=O)O)S(=O)(=O)c2ccc(OC)c(OC)c2)cc1 | -29.6% |
| COc1ccccc1-c1nnc2n1N=C(c1ccc(O)c(O)c1)CS2 | -0.453% |
| CCOC(=O)Cc1csc(NC(=S)NC(=O)c2ccc([N+](=O)[O-])cc2)n1 | 13.8% |
| Cc1cc(NCc2ccccn2)nc2ccccc12 | -15.4% |
| CCOC(=O)c1ccc(NC(=S)N(CCCN2CCN(CC)CC2)Cc2cccs2)cc1 | -69.1% |
| COC(=O)CSc1cc(C)nc2ccc(OC)cc12 | 1.44% |
| O=C1CC(c2ccccc2)n2nc(NC(=O)C3CCCO3)nc2N1 (stereo not drawn) | -10% |
| CSc1cccc(NC(C)C(=O)NCc2ccccc2)c1 (stereo not drawn) | 2.74% |
| Cc1cccc(C)c1NC(=O)C(NC=O)c1ccccc1 (stereo not drawn) | -64.1% |
| O=[N+]([O-])c1cccc(/C=N/n2c(C3CCCCC3)n[nH]c2=S)c1 | 11.9% |
| CCOC(=O)N/N=C/C=C/c1ccccc1 | 1.98% |

| SMILES | hERG current change (%, negative = inhibition) at 10uM |
| --- | --- |
| O=c1[nH]cnc2c1c(-c1ccccc1)cn2-c1ccccc1 | 12.1% |
| CSc1cccc(NC(=O)CCS(=O)(=O)c2cccc3nonc23)c1 | -15.1% |
| CN(CC(=O)NC1CCN(Cc2ccccc2)CC1)S(=O)(=O)c1ccc(Cl)cc1 | -40.2% |
| COc1cc(NC(=S)NCc2cccnc2)c(OC)cc1Cl | -27.9% |
| CC(=O)c1cccc(CN2CCN(CC(C)C)C(CCO)C2)c1 (stereo not drawn) | 5.29% |
| CC(=O)Oc1ccccc1N1C(=O)c2ccc(C(=O)O)cc2C1=O | 11.3% |
| O=C(N/N=C/c1cc([N+](=O)[O-])ccc1O)C12CC3CC(CC(C3)C1)C2 | 8.39% |
| Cc1ccc2c(c1)N(CCC(=O)NCCN1CCOCC1)C(=O)CO2 | -2.16% |
| O=C(N/N=C/c1cccc([N+](=O)[O-])c1)C1CC(=O)N(c2ccc(Cl)cc2)C1 (stereo not drawn) | -82.1% |
| c1ccc2c3c([nH]c2c1)C(C1CCCCC1)N(Cc1ncc[nH]1)CC3 (stereo not drawn) | -39.5% |
| COc1ccc(OCc2cc(C(=O)NCc3nc(C)cs3)no2)c(Cl)c1 | -17.2% |
| Cc1ccc(C(C(=O)NCc2ccco2)N(C(=O)CNC(=O)c2cccs2)c2ccc(C)cc2)cc1 (stereo not drawn) | 27.3% |
| CCOC(=O)c1cnc2ccc(OC)cc2c1Nc1ccc(N2CCN(C)CC2)cc1 | -18.2% |
| CCOS(=O)(=O)[O-].CC[n+]1c(/C=C/Nc2ccccc2)oc2ccc(OC)cc21 | -77.2% |
| CCn1c(=O)c2sccc2n(Cc2ccc(C)cc2)c1=O | 26% |
| Cc1ccc(N2CCN(c3cc(C)nc4nc(C)nn34)CC2)c(C)c1 | -72.6% |
| N=c1c(C(=O)NCCc2ccccc2)cc2c(=O)n3ccccc3nc2n1Cc1ccco1 | -77.9% |
| CCc1nnc(NC(=O)CSc2nc3c(c(=O)n2C)SC(C)C3)s1 (stereo not drawn) | -2.54% |
| Cc1nonc1CC(=O)NC1CC(C)(C)Cc2c1cnn2-c1ccc(F)cc1 (stereo not drawn) | -15.7% |
| CCOC(=O)Cn1c(S(=O)(=O)Cc2ccc(F)cc2)nc(-c2ccccc2)c1-c1ccccc1 | -7.15% |
| O=C(CSc1nnc(-c2ccccc2)n1-c1ccccc1)c1ccc[nH]1 | 16.4% |
